Out of some 3,300 compounds screened, about 1,400 (42%) were called active. So high a share suggests a set chosen from earlier hits. Not all results are given here. A number with no mark means an inactive call.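 Rule for the calls: active = mean inhibition across replicates above the hit cutoff derived for the earlier primary screen (cut at about 22% in these data); inactive = the rest.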

Among the data in PubChem BioAssay AID687036 (The Scripps Research Institute Molecular Screening Center, 2013) are inhibition values, retold here.

The target in this assay is Protein arginine N-methyltransferase 1 (Homo sapiens) (UniProt Q99873). The assay can be described thus: PRMT1 methyltransferase inhibitors, confirmation, biochemical, fluorescence polarization, triplicate (AID 687036). The note with it: recombinant His-PRMT1, activity-based probe fluorescence polarization; at 2.79 µM; hits give high values.
Sequence of Protein arginine N-methyltransferase 1 (Homo sapiens) (Q99873 whole entry, looked up): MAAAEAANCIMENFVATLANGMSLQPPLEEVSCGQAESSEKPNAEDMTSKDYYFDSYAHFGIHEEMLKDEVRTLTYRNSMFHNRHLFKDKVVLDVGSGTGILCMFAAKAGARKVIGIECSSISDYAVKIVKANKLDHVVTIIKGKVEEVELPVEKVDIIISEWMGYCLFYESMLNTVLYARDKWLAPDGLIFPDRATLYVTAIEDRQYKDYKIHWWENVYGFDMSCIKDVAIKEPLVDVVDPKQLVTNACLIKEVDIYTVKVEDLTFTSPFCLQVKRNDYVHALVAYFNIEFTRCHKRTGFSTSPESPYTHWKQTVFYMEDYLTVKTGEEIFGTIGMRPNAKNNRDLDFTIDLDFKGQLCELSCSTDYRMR
By inhibition is commonly meant the relative decrease from the control value, in per cent. As for `O=C(CCN1CCc2ccccc2C(O)(c2ccccc2)C1)c1ccc2c(c1)OCCO2` (stereo unspecified), the inhibition was 38% (active).
Take `COc1ccc(CCN2C(=O)CC(N3CCC(C(N)=O)CC3)C2=O)cc1OC` (stereo unspecified): the inhibition was 12.1%.
`COc1ccc(N=C2C=CC(=O)O2)cc1`: the inhibition is 83.2% (active).
As for `CC1CCN(C(=S)c2ccc(-c3ccc(Cl)cc3Cl)o2)CC1`, the figure is 4.49%.
As for `Cc1nc2sc(C(c3ccco3)N3CCOCC3)c(O)n2n1` (stereo unspecified), the figure is 7.49%.
As for `Cc1ccc(OS(=O)(=O)c2ccc(-c3csc(C)n3)s2)c(C)c1`, the figure is 8.35%; as for `CCN(CC)S(=O)(=O)c1cccc(-c2n[nH]c(=S)n2/N=C/c2ccc(C(=O)OC)cc2)c1`, 65.6% (active).
Regarding `CC1=C(C)CC2C(=O)N(c3cccc4ccccc34)C(=O)C2C1` (stereo unspecified), the inhibition was 54.1% (active).
The figure for `c1ccc(Cc2c(-c3ccco3)nc3c4ccccc4ccn23)cc1` is 9.04%; for `COc1ccccc1NC(=O)/C=C/C(N)=O` it is 55.8% (active).
The figure for `OCCn1c(-c2ccccc2)csc1=Nc1ccccc1` is -0.19%; for `Cc1sc2nc(SCC(=O)c3ccc(O)c(O)c3)n(Cc3ccco3)c(=O)c2c1C` it is 2.72%.
Regarding `Cc1ccc(-c2nn(-c3ccccc3)cc2/C=C2\SC(=S)N(CCCCCC(=O)O)C2=O)o1`, the inhibition was 18.1%.
As for `Cc1cccc(NC(=O)c2sc3nc(N4CCOCC4)c4c(c3c2N)CCCC4)c1`, the figure is 10.1%; as for `O=C1CC(Sc2ncn[nH]2)C(=O)N1c1ccccc1` (stereo unspecified), 68.5% (active); as for `COc1ccc(N/N=C2/CCCCC2=O)cc1`, 0.52%.
Consider `COc1ccc(N2C(=O)/C(=C\c3ccco3)N=C2SCC(N)=O)cc1Cl`, for which the inhibition was 5.26%.
For `Cc1ccnc(-n2sc3ccccc3c2=O)n1`, the inhibition was 89.8% (active).
As for `O=C(c1ccc[nH]c1=S)N1CCN(S(=O)(=O)c2ccc(Br)cc2Cl)CC1`, the figure is 11.5%; as for `CN(CCOc1ccccc1)C(=O)c1cc(-c2ccco2)nc2ccccc12`, 10.7%.
As for `C=CS(=O)c1sc(Cl)c(N2CCOCC2)c1[N+](=O)[O-]` (stereo unspecified), the figure is 87.1% (active).
As for `Nc1c(C(=O)c2cccs2)sc2nsc(SCCN3CCCCC3)c12`, the figure is -5.21%; as for `Cc1ccc(N2C(=O)CC(Sc3ncn[nH]3)C2=O)cc1` (stereo unspecified), 24.3% (active).
`Cc1cccc(C)c1NC(=O)C(Cl)C(=O)c1ccccc1` (stereo unspecified): the inhibition is 30% (active).
As to `CN(C)c1ccc(C(CC(=O)O)C(=O)O)cc1` (stereo unspecified), the inhibition is 5.11%.
Take `O=c1/c(=C/c2ccc(CNS(=O)(=O)c3ccccc3)o2)sc2n1CCN=2`: the inhibition is -3.63%.
As for `N#CC1=C(N)Oc2c(sc3ccccc23)C1c1ccco1` (stereo unspecified), the figure is 28.5% (active); as for `CO/N=C(\C(=O)N[C@@H]1C(=O)N2C(C(=O)O)=C(COC(C)=O)CS[C@H]12)c1csc(N)n1` (stereo in doubt), 11.4%; as for `COc1cccc(NC(=O)COC(=O)/C=C/c2ccco2)c1`, 10.2%.
The figure for `Cc1cccc(Oc2c([N+](=O)[O-])c(=O)n(C)c3ccccc23)c1` is 9.75%.
The figure for `Cc1sc(NC(=O)c2ccc3ncsc3c2)c(C(N)=O)c1C` is 3.89%.
For the compound `CSc1nc(C)cc(SC(C(C)=O)C(=O)Nc2ccccc2)n1` (stereo unspecified), the inhibition is 22.5% (active).
The figure for `O=C(CSc1cccc[n+]1[O-])c1ccc(-c2ccccc2)cc1` is 25.6% (active); for `CN(C)C(=O)N=NC(=O)N(C)C` it is 15.4%.
The figure for `N#Cc1c(N2CCCCC2)nc(N)c2c(N)nc(SCC(=O)O)cc12` is 56.5% (active).
Regarding `COc1cc(C2CC(=O)N3CN(Cc4ccccc4)CSC3=C2C#N)ccc1OCc1ccccc1` (stereo unspecified), the inhibition was 12.4%.
As for `O=C(Nc1ccccc1)c1nnsc1S(=O)(=O)c1ccc(Cl)cc1`, the figure is 79.7% (active); as for `COc1cccc(NC(=O)CSc2nccn(-c3ccc4c(c3)OCCO4)c2=O)c1`, 26.1% (active).
The figure for `S=c1[nH]nc(-c2ccccc2)n1/N=C/c1c[nH]c2ccccc12` is 12.4%; for `O=C(Oc1ccccc1C(=S)N1CCCCC1)c1cc([N+](=O)[O-])cc([N+](=O)[O-])c1` it is 25.5% (active).
The figure for `O=C(COC(=O)Cn1cnc2ccccc21)Nc1cccc2c1C(=O)c1ccccc1C2=O` is 4.11%.
For the compound `CC(C)(C)NC(=O)COc1ccc(CNc2ccc3[nH]c(=O)[nH]c3c2)cc1`, the inhibition is 4.62%.
As for `Cc1c(NC(=O)/C=C/C(=O)O)cccc1[N+](=O)[O-]`, the figure is 4.54%; as for `O=C(NC1=CC(=O)c2ccccc2C1=O)c1ccccc1`, 42.6% (active).
Take `CCc1ccc(NC2Nc3cc(C)nn3S2)cc1` (stereo unspecified): the inhibition is 6.49%.
As for `CCOC(=O)Cc1csc(NC(=O)CSc2nc(C)cc(=O)[nH]2)n1`, the figure is 61.6% (active); as for `CCc1ccc(-n2c(=S)sc3c(=O)n(-c4ccccc4OC)c(=S)[nH]c32)cc1`, 14.1%; as for `COc1ccc(N2C(=O)CC(N3CCC(C(N)=O)CC3)C2=O)cc1` (stereo unspecified), 9.59%.
As for `Cc1cccc(CS(=O)(=O)c2ncc(Cl)c(C(=O)Nc3ccc(F)cc3)n2)c1`, the figure is 18.9%.
As for `Cc1cccc(NC(=O)c2nc(S(=O)(=O)Cc3ccccc3)ncc2Cl)c1`, the figure is 16.1%; as for `CCOC(=O)C(Sc1ncc(C#N)c(N)n1)C(C)C` (stereo unspecified), 37% (active).
On to `Cc1cc(=O)[nH]c(=S)[nH]1`, for which the inhibition is -4.44%.
The figure for `O=C(NC(Cc1c[nH]c2ccccc12)C(=O)O)/C(=C/c1ccco1)NC(=O)c1ccccc1` (stereo unspecified) is 9.09%.
As for `Cn1sc(=O)c2cc(S(=O)(=O)NC3CC3)ccc21`, the figure is 32% (active); as for `COc1ccccc1-n1c(-c2cc(-c3ccco3)[nH]n2)n[nH]c1=S`, 2.25%; as for `COc1cc(C(=S)NC2CCCCC2)ccc1O`, 5.36%.
Take `CSc1c(SCc2ccccc2)cnn(Cc2ccccc2)c1=O`: the inhibition was 18.4%.
As for `CCOc1cccc(/C=N/N2C(=O)CSC2=S)c1O`, the figure is 83.2% (active).
As for `COc1ccc(C(=O)COC(=O)COc2ccc(C)c(C)c2)cc1`, the figure is 3.72%.
The figure for `Cc1ccc(-c2ccc(/C=C(\C#N)C(N)=S)o2)c([N+](=O)[O-])c1` is 3.06%.
In the case of `CC(NC(=O)CSc1nc2c(cc1C#N)CN(C)CC2)c1ccccc1` (stereo unspecified), the inhibition is 6.37%.
